Assay: P. aeruginosa biofilm formation inhibitors, primary screen, PAO1 strain, BacTiter-Glo luminescence, LB-PBS (AID 1144)
Conditions: 12 h, higher = more signal; call rule not given here

z-score, inactive:
CC(C)C[C@@H]1NC(=O)[C@H]2C[C@@H](C(=O)NCCCCCCNC(=O)CS)[C@@H](c3cccc(OCCO)c3)N2C1=O -0.436
CC(C)NC(=O)[C@@]1(Cc2ccccc2I)c2ccccc2C(=O)N(Cc2ccccc2)[C@H]1c1ccc(CO)cc1 -0.549
O=C1O[C@H](c2ccccc2)[C@H](c2ccccc2)N2[C@H]1[C@@H](C(=O)N1CCN(c3ncccn3)CC1)[C@]1(C(=O)Nc3ccccc31)[C@H]2c1ccc(OCCO)cc1 -2.01
COc1ccc(CCNC(=O)[C@@]2(Sc3ccc(C)cc3)CC(=O)N(Cc3ccccc3Cl)[C@@H]2c2ccc(CO)cc2I)cc1 0.0319
CN(C)C(=O)[C@]1(CCC(=O)OC(C)(C)C)N=C(c2ccc(OCCCO)cc2)O[C@@H]1c1ccccc1N=[N+]=[N-] 0.878
CC(=O)NCCCC[C@@H]1NC(=O)[C@@H]2C[C@H](C(=O)NCCCCN(C)C)[C@H](c3ccc(O)cc3)N2C1=O -1.02
COc1c(C)cc(-c2cc3c(c(-c4ccc(Oc5ccccc5)cc4)n2)[Si](C(C)C)(C(C)C)OC3)cc1C 0.0144
CC(C)CNC(=O)[C@@]1(c2ccc([N+](=O)[O-])cc2)CC(=O)N(CC23CC4CC(CC(C4)C2)C3)[C@@H]1c1ccc(CO)cc1 0.677
Cc1ccc(F)cc1S(=O)(=O)N[C@@H]1CCN(Cc2ccc(-c3ccccc3)cc2)C1 0.00325
CC(C)(C)OC(=O)CC[C@]1(C(=O)N2CCCCC2)N=C(c2ccc(OCCCO)cc2)O[C@H]1c1ccccc1N=[N+]=[N-] 0.043
COC(=O)c1ccc(C(O)C2C=CC3C(=O)N(C)C(=O)C3N2NC(=O)OC(C)(C)C)o1 (stereo not given) 0.212
CCCCCCCCCCC(O)C1C=CC2C(=O)N(Cc3ccccc3)C(=O)C2N1n1cnnc1 (stereo not given) -0.0968
CCOC(=O)C1=CC[C@@H](c2ccccc2)N(S(=O)(=O)c2ccc(C)cc2)[C@H]1C(=O)OCC 1.43
CCCNC(=O)[C@@]1(c2ccc([N+](=O)[O-])cc2)CC(=O)N(CC23CC4CC(CC(C4)C2)C3)[C@@H]1c1ccc(CO)cc1 -0.293
COCCOC(=O)N1C(=O)[C@@]2(c3ccccc31)[C@H](C(=O)NC[C@H](O)c1ccccc1)[C@H]1C(=O)O[C@H](c3ccccc3)[C@H](c3ccccc3)N1[C@@H]2c1ccc(OCCO)cc1 -1.46
CCCCC=C[C@@H](NC(=O)c1ccco1)c1ccccc1 -0.668
CC(=O)NCCCC[C@@H]1NC(=O)[C@H]2C[C@@H](C(=O)NCCCCCC[N+](C)(C)C)[C@@H](c3cccc(OCCO)c3)N2C1=O -1.01
O=C(CS)NCCCCCCNC(=O)[C@H]1C[C@H]2C(=O)NCC(=O)N2[C@H]1c1ccc(O)cc1 -0.333
COC(=O)[C@@]1(Cc2ccc(OC)cc2)[C@H]2c3cc(C(=O)N(C)C)n(Cc4c(OC)[nH]cc(C)c4=O)c3C[C@H]2CN1C(=O)c1ccccc1 0.0281
CS(=O)(=O)CCOC(=O)C1=CC(c2ccc(CO)cc2)=CC(C2CC2)N(Cc2cc3c(cc2Br)OCO3)C=C1C(=O)OCCS(C)(=O)=O (stereo not given) -0.992
C=CCOC(=O)[C@H]1[C@@H]2C(=O)O[C@@H](c3ccccc3)[C@@H](c3ccccc3)N2[C@@H](c2ccc(OCCOC(=O)[C@@H]3C[C@@H]4C(=O)N5CCC[C@H]5C(=O)N4[C@@H]3c3ccc(O)cc3)cc2)[C@]12C(=O)Nc1ccccc12 -0.506
O=C1O[C@@H](c2ccccc2)[C@@H](c2ccccc2)N2[C@@H](c3ccccc3OCCO)[C@]3(C(=O)Nc4ccc(C#CC5(O)CCCCCC5)cc43)[C@@H](C(=O)Nc3nc4ccccc4s3)[C@H]12 0.207
COCC(=C=CC[C@@H](O)c1ccc(CO)o1)CCO -1.23
CC(C)CNC(=O)[C@@H]1c2ccccc2C(=O)N(Cc2cc(C(F)(F)F)cc(C(F)(F)F)c2)[C@H]1c1ccc(CO)cc1 0.788
C=CCOC(=O)[C@H]1[C@@H]2C(=O)O[C@@H](c3ccccc3)[C@@H](c3ccccc3)N2[C@@H](c2ccc(OCCOC(=O)[C@@H]3C[C@@H]4C(=O)NCC(=O)N4[C@@H]3c3ccc(O)cc3)cc2)[C@]12C(=O)Nc1ccccc12 -0.759

— PubChem BioAssay
